# Active and inactive are the calls of the source. Unless noted, the rule behind the calls is not given here.
# How the values were obtained:
# [1] = tested on: Wnt5a (protein binding on small-molecule microarray); assay: Wnt5a binders on small-molecule microarray, primary screen, biophysical, 635/667 nm fluorescence (AID 1142); conditions: 635 nm fluorescence, higher = more signal;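 note: fluorescence read at 667 nm with signal to noise per printed feature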
# [2] = cell viability in Huh7 cells, primary screen, cytotoxicity control for HCV replication inhibitor project, CellTiter-Glo luminescence, basal, 48 h (AID 1143); conditions: Huh7 HCV replicon, higher = more signal, called active from +8 up or from −8 down;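 note: Huh7 hepatoma cells carrying a hepatitis C replication reporter with no stimulus; test concentration not given here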
# [3] = P. aeruginosa biofilm formation inhibitors, primary screen, PAO1 strain, BacTiter-Glo luminescence, LB-PBS (AID 1144); conditions: 12 h, higher = more signal
# [4] = CREB reporter modulators without forskolin, primary screen, cell-based, PC12, CRE-LacZ reporter, unstimulated (AID 1145); conditions: no forskolin, luminescence, 4.5 h, higher = more signal, called active from +8 up or from −8 down
# [5] = CREB reporter modulators under forskolin, primary screen, cell-based, PC12, CRE-LacZ reporter, forskolin-stimulated (AID 1146); conditions: luminescence, 4.5 h, higher = more signal, called active from +8 up or from −8 down;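 note: PC12 cells with 6xCRE LacZ reporter stimulated by forskolin 10 µM; beta-galactosidase reporter signal reflecting CREB driven transcription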
# [6] = molecular target: Streptavidin (Streptomyces avidinii) (UniProt P22629); assay: streptavidin binders on small-molecule microarray, primary screen, artefact control for SMM compound annotation, biophysical, 635/667 nm fluorescence (AID 1147); conditions: streptavidin binding, higher = more signal;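 note: signal reflects streptavidin binding to arrayed compounds as a control protein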
# [7] = small-molecule binders of probe aInhba, primary screen, biochemical, small-molecule microarray, 635/667 nm fluorescence (AID 1148); conditions: higher = more signal;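 note: score merges 667nm spot fluorescence with signal-to-noise for antibody binding to printed compounds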
# Torsin-1A (Homo sapiens) [8] = molecular target: Torsin-1A (Homo sapiens) (UniProt O14656); assay: torsin A binders from cell lysate, primary screen, small-molecule microarray, wild-type, 635/667 nm (AID 1149); conditions: COS7 hTOR1A-WT lysate, 635 nm fluorescence, higher = more signal
# Torsin-1A (Homo sapiens) [9] = molecular target: Torsin-1A (Homo sapiens) (UniProt O14656); assay: small-molecule binders of mutant TOR1A in lysate, primary screen, cell lysate, small-molecule microarray, COS7 lysate, 635/667 nm fluorescence (AID 1150); conditions: COS7 hTOR1A mutant lysate, 635 nm fluorescence, higher = more signal;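 note: score pools 667 nm emission and signal to noise measuring lysate protein binding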
# [10] = tested on: Sonic hedgehog protein (Shh); assay: small-molecule binders of Shh protein, primary screen, biochemical, small-molecule microarray, 635/667 nm fluorescence (AID 1151); conditions: small-molecule microarray binding, 635 nm fluorescence; higher = more signal;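 note: Shh protein binding to compounds spotted on small-molecule microarray slides; score combines spot fluorescence intensity with signal-to-noise across triplicate slides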
# [11] = E. coli DRC41 culture turbidity changes, primary screen, E. coli filamentation inducer project, strain DRC41, OD650, 48 h (AID 1152);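 note: E. coli MC1000 strain DRC41 lacking acrAB efflux pump and sulA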; conditions: E. coli DRC41 (acrAB sulA), higher = more signal, called active from +8 up or from −8 down
# [12] = small-molecule binders of probe aLefty1, primary screen, biochemical, small-molecule microarray, 635/667 nm fluorescence (AID 1153); conditions: higher = more signal;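 note: score merges spot fluorescence with signal-to-noise ratio from the scanned slide images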
# [13] = PSAC antagonists in infected red cells, primary screen, cell-based, P. falciparum Indochina, OD700, 1 h (AID 1154); conditions: P. falciparum Indochina infected RBC osmotic lysis, higher = more signal, called active from +8 up or from −8 down
# [14] = PSAC antagonists in infected red cells, primary screen, cell-based, P. falciparum Indochina, OD700, 2 h (AID 1155);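 note: lysis reports solute entry through the parasite surface anion channel PSAC; channel blockers reduce lysis of infected cells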; conditions: P. falciparum Indochina infected erythrocytes, osmotic lysis OD700; higher = more signal, called active from +8 up or from −8 down
# [15] = osmotic lysis modulators in infected erythrocytes, primary screen, PSAC antagonist project, cell-based, P. falciparum Indochina, OD700, 3 h (AID 1156); conditions: higher = more signal, called active from +8 up or from −8 down
# [16] = PSAC antagonists in infected red cells, primary screen, cell-based, P. falciparum Indochina, OD700, 18 h (AID 1157); conditions: P. falciparum Indochina infected erythrocytes, osmotic lysis OD700, 18 h; higher = more signal, called active from +8 up or from −8 down
# [17] = modulators of S6 phosphorylation in cells, primary screen, cell-based, A549, cytoblot, luminescence, serum-stimulated (AID 1158); conditions: A549 phospho-S6 cytoblot, 5 h, higher = more signal;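 note: serum-stimulated A549 lung adenocarcinoma cells; signal is phosphorylated S6 detected by cytoblot immunostaining with HRP secondary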
# [18] = molecular target: NADPH oxidase 2 (Homo sapiens) (UniProt P04839); assay: NOX2-dependent H2O2 signal modulators, primary screen, NOX inhibitor project, cell-based, HEK293-NOX2, PMA-stimulated, Amplex Red fluorescence (AID 1159); conditions: 45 min, higher = more signal, called active from +8 up or from −8 down; note: test concentration not given here
# [19] = molecular target: NADPH oxidase 4 (Homo sapiens) (UniProt Q9NPH5); assay: NOX4-dependent H2O2 signal modulators, primary screen, NOX inhibitor project, cell-based, HEK293-NOX4, tetracycline-induced, Amplex Red fluorescence (AID 1160); conditions: 45 min, higher = more signal, called active from +8 up or from −8 down
# [20] = molecular target: NADPH oxidase 5 (Homo sapiens) (UniProt Q96PH1); assay: NOX5-dependent H2O2 signal modulators, primary screen, NOX inhibitor project, cell-based, HEK293-NOX5, Amplex Red fluorescence (AID 1161); conditions: HEK293-NOX5, ionomycin, 45 min, higher = more signal
# Sequence of NADPH oxidase 5 (Homo sapiens) (Q96PH1 whole entry, looked up): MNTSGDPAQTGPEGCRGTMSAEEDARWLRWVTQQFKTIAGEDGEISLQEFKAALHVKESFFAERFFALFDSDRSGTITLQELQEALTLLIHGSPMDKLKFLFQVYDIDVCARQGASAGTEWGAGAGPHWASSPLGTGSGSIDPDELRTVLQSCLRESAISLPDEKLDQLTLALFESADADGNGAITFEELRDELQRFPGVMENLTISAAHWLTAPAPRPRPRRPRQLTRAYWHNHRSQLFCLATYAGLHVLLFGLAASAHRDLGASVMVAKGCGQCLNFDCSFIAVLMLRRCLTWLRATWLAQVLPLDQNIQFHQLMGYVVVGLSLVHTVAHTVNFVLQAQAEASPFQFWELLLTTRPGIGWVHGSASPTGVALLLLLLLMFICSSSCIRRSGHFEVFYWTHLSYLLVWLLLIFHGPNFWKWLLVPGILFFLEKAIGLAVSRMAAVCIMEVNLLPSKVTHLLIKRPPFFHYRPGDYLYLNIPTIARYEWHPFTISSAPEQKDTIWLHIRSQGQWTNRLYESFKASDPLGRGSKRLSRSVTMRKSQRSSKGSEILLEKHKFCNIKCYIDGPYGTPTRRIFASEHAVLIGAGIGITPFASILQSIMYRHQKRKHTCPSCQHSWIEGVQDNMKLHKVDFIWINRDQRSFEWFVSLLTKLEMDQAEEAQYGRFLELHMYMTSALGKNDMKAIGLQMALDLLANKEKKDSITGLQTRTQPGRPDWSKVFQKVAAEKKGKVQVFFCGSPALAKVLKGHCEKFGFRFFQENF
# Sequence of NADPH oxidase 2 (Homo sapiens) (P04839 whole entry, looked up): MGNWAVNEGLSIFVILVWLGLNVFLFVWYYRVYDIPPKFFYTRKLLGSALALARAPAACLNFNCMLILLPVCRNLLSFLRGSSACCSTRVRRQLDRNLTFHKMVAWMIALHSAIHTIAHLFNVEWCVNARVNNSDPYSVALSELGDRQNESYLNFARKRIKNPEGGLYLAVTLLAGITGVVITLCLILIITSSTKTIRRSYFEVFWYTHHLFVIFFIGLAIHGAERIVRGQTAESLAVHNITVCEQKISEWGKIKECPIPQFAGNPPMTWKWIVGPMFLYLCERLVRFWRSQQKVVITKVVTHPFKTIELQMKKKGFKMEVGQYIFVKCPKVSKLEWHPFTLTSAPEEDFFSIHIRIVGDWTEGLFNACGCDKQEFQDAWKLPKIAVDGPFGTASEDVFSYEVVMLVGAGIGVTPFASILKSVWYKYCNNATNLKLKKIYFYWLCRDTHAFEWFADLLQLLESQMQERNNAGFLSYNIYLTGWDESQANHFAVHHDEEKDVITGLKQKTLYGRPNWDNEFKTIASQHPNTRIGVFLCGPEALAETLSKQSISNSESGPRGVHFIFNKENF
# Sequence of NADPH oxidase 4 (Homo sapiens) (Q9NPH5 whole entry, looked up): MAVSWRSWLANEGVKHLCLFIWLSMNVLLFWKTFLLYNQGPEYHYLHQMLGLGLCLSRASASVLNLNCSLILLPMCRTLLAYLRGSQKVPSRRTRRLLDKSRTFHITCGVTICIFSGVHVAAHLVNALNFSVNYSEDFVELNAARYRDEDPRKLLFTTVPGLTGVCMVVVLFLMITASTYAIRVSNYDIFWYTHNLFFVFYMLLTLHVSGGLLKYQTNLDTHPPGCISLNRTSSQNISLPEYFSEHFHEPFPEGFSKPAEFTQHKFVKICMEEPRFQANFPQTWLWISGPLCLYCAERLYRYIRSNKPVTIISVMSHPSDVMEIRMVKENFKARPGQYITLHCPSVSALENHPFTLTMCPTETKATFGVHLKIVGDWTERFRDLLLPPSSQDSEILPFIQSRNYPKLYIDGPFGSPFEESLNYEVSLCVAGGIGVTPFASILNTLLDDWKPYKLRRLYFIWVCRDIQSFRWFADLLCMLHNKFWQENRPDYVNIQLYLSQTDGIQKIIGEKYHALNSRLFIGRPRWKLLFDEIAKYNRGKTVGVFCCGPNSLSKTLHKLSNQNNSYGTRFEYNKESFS
# Sequence of Streptavidin (Streptomyces avidinii) (P22629 whole entry, looked up): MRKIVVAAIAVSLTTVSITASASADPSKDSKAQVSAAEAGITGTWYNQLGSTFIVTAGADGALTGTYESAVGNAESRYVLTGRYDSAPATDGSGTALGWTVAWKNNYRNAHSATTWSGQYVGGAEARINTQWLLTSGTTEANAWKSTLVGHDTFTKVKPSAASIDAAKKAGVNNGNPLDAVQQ
# Sequence of Torsin-1A (Homo sapiens) (O14656 whole entry, looked up): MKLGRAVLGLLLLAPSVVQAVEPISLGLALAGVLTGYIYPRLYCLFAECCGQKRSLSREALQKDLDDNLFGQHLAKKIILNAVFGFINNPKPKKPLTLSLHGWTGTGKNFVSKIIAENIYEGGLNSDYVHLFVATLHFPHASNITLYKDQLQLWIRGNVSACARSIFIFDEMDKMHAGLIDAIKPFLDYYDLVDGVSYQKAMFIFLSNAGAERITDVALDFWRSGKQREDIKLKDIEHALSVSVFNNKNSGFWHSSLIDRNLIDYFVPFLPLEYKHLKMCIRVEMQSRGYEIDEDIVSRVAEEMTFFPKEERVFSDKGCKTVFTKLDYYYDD
compound,measurement,setting,value
COC(=O)[C@@]1(Cc2ccc(OC)cc2)[C@H]2c3cc(C(=O)N(C)C)n(CCc4ccc(OC)c(Br)c4)c3C[C@H]2CN1C(=O)c1ccccc1,composite z-score,[1],0.839
same,z-score,[2],-3.88 (inactive)
same,z-score,[3],0.28 (inactive)
same,z-score,[4],0.39 (inactive)
same,z-score,[5],0.0318 (inactive)
same,composite z-score,[6],1.95
same,composite z-score,[7],0.993
same,composite z-score,Torsin-1A (Homo sapiens) [8],-0.242
same,composite z-score,Torsin-1A (Homo sapiens) [9],0.733
same,composite z-score,[10],0.116
same,z-score,[11],-1.52 (inactive)
same,composite z-score,[12],1.61
same,z-score,[13],3.73 (inactive)
same,z-score,[14],1.39 (inactive)
same,z-score,[15],0.307 (inactive)
same,z-score,[16],1.35 (inactive)
same,z-score,[17],-0.21
same,z-score,[18],-0.052 (inactive)
same,z-score,[19],0.493 (inactive)
same,z-score,[20],0.527
CN1C(=O)C2C=CC(C(O)c3ccc(N(C)C)cc3)N(Nc3ccc([N+](=O)[O-])cc3[N+](=O)[O-])C2C1=O (stereo not given),composite z-score,[1],0.0988
same,z-score,[2],0.891 (inactive)
same,z-score,[3],-0.202 (inactive)
same,z-score,[4],1.03 (inactive)
same,z-score,[5],0.0229 (inactive)
same,composite z-score,[6],1.51
same,composite z-score,[7],0.529
same,composite z-score,Torsin-1A (Homo sapiens) [8],0.977
same,composite z-score,Torsin-1A (Homo sapiens) [9],1.56
same,composite z-score,[10],0.262
same,z-score,[11],-0.692 (inactive)
same,composite z-score,[12],0.719
same,z-score,[13],2.33 (inactive)
same,z-score,[14],1.27 (inactive)
same,z-score,[15],-0.169 (inactive)
same,z-score,[16],1.05 (inactive)
same,z-score,[17],-0.444
same,z-score,[18],-0.742 (inactive)
same,z-score,[19],-1.39 (inactive)
same,z-score,[20],-0.0769
O=C1O[C@H](c2ccccc2)[C@H](c2ccccc2)N2[C@H]1[C@@H](C(=O)NC[C@H](O)c1ccccc1)[C@]1(C(=O)Nc3ccc(C#CC4=CCCCC4)cc31)[C@H]2c1ccc(OCCO)cc1,composite z-score,[1],0.271
same,z-score,[2],-4.66 (inactive)
same,z-score,[3],-0.625 (inactive)
same,z-score,[4],0.0653 (inactive)
same,z-score,[5],-0.337 (inactive)
same,composite z-score,[6],0.635
same,composite z-score,[7],-0.0695
same,composite z-score,Torsin-1A (Homo sapiens) [8],0.257
same,composite z-score,Torsin-1A (Homo sapiens) [9],0.705
same,composite z-score,[10],1.11
same,z-score,[11],-0.266 (inactive)
same,composite z-score,[12],0.0248
same,z-score,[13],3.76 (inactive)
same,z-score,[14],2.55 (inactive)
same,z-score,[15],0.0828 (inactive)
same,z-score,[16],2.26 (inactive)
same,z-score,[17],-0.099
same,z-score,[18],1.13 (inactive)
same,z-score,[19],0.611 (inactive)
same,z-score,[20],1.32
O=C1O[C@@H](c2ccccc2)[C@@H](c2ccccc2)N2[C@@H](c3ccc(OCCO)cc3)[C@]3(C(=O)Nc4ccc(C#CCCO)cc43)[C@@H](C(=O)N3CCN(c4ncccn4)CC3)[C@H]12,composite z-score,[1],0.544
same,z-score,[2],-0.284 (inactive)
same,z-score,[3],-0.132 (inactive)
same,z-score,[4],0.478 (inactive)
same,z-score,[5],0.0989 (inactive)
same,composite z-score,[6],0.509
same,composite z-score,[7],0.0403
same,composite z-score,Torsin-1A (Homo sapiens) [8],0.376
same,composite z-score,Torsin-1A (Homo sapiens) [9],0.5
same,composite z-score,[10],1.93
same,z-score,[11],0.533 (inactive)
same,composite z-score,[12],0.242
same,z-score,[13],3.54 (inactive)
same,z-score,[14],1.71 (inactive)
same,z-score,[15],-1.56 (inactive)
same,z-score,[16],0.664 (inactive)
same,z-score,[17],-0.436
same,z-score,[18],2 (inactive)
same,z-score,[19],0.677 (inactive)
same,z-score,[20],0.589
CCCCCCc1nc(-c2cc(C)c(OC)c(C)c2)cc2c1[Si](C(C)C)(C(C)C)O[C@H]2c1ccccc1,composite z-score,[1],-0.452
same,z-score,[2],-0.59 (inactive)
same,z-score,[3],0.368 (inactive)
same,z-score,[4],-0.244 (inactive)
same,z-score,[5],-0.272 (inactive)
same,composite z-score,[6],0.0741
same,composite z-score,[7],-0.121
same,composite z-score,Torsin-1A (Homo sapiens) [8],-1.48
same,composite z-score,Torsin-1A (Homo sapiens) [9],-1.07
same,composite z-score,[10],-0.162
same,z-score,[11],-0.548 (inactive)
same,composite z-score,[12],-0.0989
same,z-score,[13],1.31 (inactive)
same,z-score,[14],-0.0446 (inactive)
same,z-score,[15],1.06 (inactive)
same,z-score,[16],0.0157 (inactive)
same,z-score,[17],0.561
same,z-score,[18],-0.313 (inactive)
same,z-score,[19],-1.16 (inactive)
same,z-score,[20],-2.07
N#Cc1ccc(NN2C(C(O)CCc3ccccc3)C=CC3C(=O)N(c4ccccc4)C(=O)C32)cc1 (stereo not given),composite z-score,[1],0.135
same,z-score,[2],-0.843 (inactive)
same,z-score,[3],-1.07 (inactive)
same,z-score,[4],-0.905 (inactive)
same,z-score,[5],-0.259 (inactive)
same,composite z-score,[6],0.79
same,composite z-score,[7],0.194
same,composite z-score,Torsin-1A (Homo sapiens) [8],-0.0047
same,composite z-score,Torsin-1A (Homo sapiens) [9],0.985
same,composite z-score,[10],-0.0548
same,z-score,[11],-0.487 (inactive)
same,composite z-score,[12],0.272
same,z-score,[13],11.9 (active)
same,z-score,[14],1.44 (inactive)
same,z-score,[15],0.712 (inactive)
same,z-score,[16],-0.864 (inactive)
same,z-score,[17],0.843
same,z-score,[18],-2.47 (inactive)
same,z-score,[19],-3.59 (inactive)
same,z-score,[20],-1.41
Cc1ccc(S[C@]2(C(=O)NC3CC3)CC(=O)N(Cc3cc(C(F)(F)F)cc(C(F)(F)F)c3)[C@@H]2c2ccc(CO)cc2)cc1,composite z-score,[1],0.134
same,z-score,[2],-2.38 (inactive)
same,z-score,[3],-1.59 (inactive)
same,z-score,[4],-0.374 (inactive)
same,z-score,[5],0.121 (inactive)
same,composite z-score,[6],-0.103
same,composite z-score,[7],-0.128
same,composite z-score,Torsin-1A (Homo sapiens) [8],-0.408
same,composite z-score,Torsin-1A (Homo sapiens) [9],0.227
same,composite z-score,[10],1.38
same,z-score,[11],0.537 (inactive)
same,composite z-score,[12],-0.0186
same,z-score,[13],1.21 (inactive)
same,z-score,[14],-0.861 (inactive)
same,z-score,[15],1.08 (inactive)
same,z-score,[16],-1.95 (inactive)
same,z-score,[17],0.95
same,z-score,[18],0.249 (inactive)
same,z-score,[19],-0.00878 (inactive)
same,z-score,[20],1.78
N#Cc1ccc(NN2C(C(O)c3ccc(I)cc3)C=CC3C(=O)N(c4ccccc4)C(=O)C32)cc1 (stereo not given),composite z-score,[1],0.205
same,z-score,[2],0.559 (inactive)
same,z-score,[3],-0.363 (inactive)
same,z-score,[4],-1.49 (inactive)
same,z-score,[5],-0.755 (inactive)
same,composite z-score,[6],0.941
same,composite z-score,[7],-0.0645
same,composite z-score,Torsin-1A (Homo sapiens) [8],-0.147
same,composite z-score,Torsin-1A (Homo sapiens) [9],0.629
same,composite z-score,[10],-0.468
same,z-score,[11],-1.95 (inactive)
same,composite z-score,[12],0.526
same,z-score,[13],9.81 (active)
same,z-score,[14],3.64 (inactive)
same,z-score,[15],-1.43 (inactive)
same,z-score,[16],2.57 (inactive)
same,z-score,[17],-0.484
same,z-score,[18],-2.64 (inactive)
same,z-score,[19],-4.46 (inactive)
same,z-score,[20],-2.48
O=C1NC(=O)C2C1C=CC(C(O)C=Cc1ccc([N+](=O)[O-])cc1)N2Nc1ccccn1 (stereo not given),composite z-score,[1],0.421
same,z-score,[2],0.931 (inactive)
same,z-score,[3],-1.23 (inactive)
same,z-score,[4],0.443 (inactive)
same,z-score,[5],-0.28 (inactive)
same,composite z-score,[6],-0.208
same,composite z-score,[7],0.0694
same,composite z-score,Torsin-1A (Homo sapiens) [8],0.151
same,composite z-score,Torsin-1A (Homo sapiens) [9],0.13
same,composite z-score,[10],0.809
same,z-score,[11],-0.297 (inactive)
same,composite z-score,[12],0.0457
same,z-score,[13],0.273 (inactive)
same,z-score,[14],1.27 (inactive)
same,z-score,[15],0.0385 (inactive)
same,z-score,[16],1 (inactive)
same,z-score,[17],-0.831
same,z-score,[18],0.258 (inactive)
same,z-score,[19],-2.01 (inactive)
same,z-score,[20],-1.52

# Source: PubChem BioAssay
